# Reference: the supplement of paper PMC11417369
# Over roughly 25,000 sequences, “ln(normalized median fluorescence intensity)” has its median near 9.7; the highest 2% begin near 11. This is one part of a sample in which the highest values are shown more often than they occur.
# Tested on: PfAP2-HC AP2 domain (GST-tagged)
# Test: gcPBM binding intensity (ln(normalized median fluorescence intensity)); higher = stronger DNA binding
# Procedure, shortened: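 GST-tagged P. falciparum DNA-binding domains produced in E. coli were incubated for 1 h on an Agilent 4 × 180k array of primer-extended double-stranded 36-bp intergenic genomic probes with negative controls. Binding intensity is the highest Masliner-normalised natural-log median intensity across replicate spots of either probe orientation, with bound protein detected by Alexa488 anti-GST antibody at 488 nm.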
row,Sequence,gcPBM binding intensity (ln)
1,ATAAAATGAAATATATGTACGCATCACTTGTTGAAC [XGTACX_site4530],9.72
2,TGCAAGGAAAAACACACACACACATAAATGTATATA [CACACA_site751],10.4
3,AATATAAACAAACACACACACATATATATATATATT [CACACA_site5592],10.3
4,AAACTTGACGGACACACACACACATATATAAAAAAA [CACACA_site4577],11.6
5,TATACGCAGAAACACACACACATACACCCACATACA [CACACA_site1723],10.6
6,TCATACTGTATATTTTGTACTTATATATATATTATA [XGTACX_site6136],10
7,TTCAAATATAAATACACACACATAGCTACAAAATAA [CACACA_site4172],11
8,GACATAGTCATATACTGTACTTTATATTATTGTGTA [XGTACX_site6636],9.66
9,TACAAAATGGGGAACACACACATATATATATATATA [CACACA_site3844],9.99
10,AGAGTATATAAAGTAACACACAATAAAATAAAATAA [CACACA_site2328],10.3
11,ATATGTCACTTGTATACACACATATAGATTTCAATC [CACACA_site7519],9.94
12,GTTATATTCCTACAGAGTACATAAAAATGCACATCA [XGTACX_site1948],9.54
13,AGAATAAAAAGGAACACACACACACCCATATATATA [CACACA_site3590],10.7
14,ATTATAATATTGTTATGTACATAAAAATTATTGAAT [XGTACX_site4476],9.82
15,GATAATTACGGACACACACACACACGCACAACTAAA [CACACA_site7254],10.7
16,TTATTTTTTAGTAGTACACACTTTTTGTACCTTTTA [CACACA_site4503],9.87
17,TTTTTATTTATTAATACACACACACCCACCCACAAA [CACACA_site7965],10.4
18,CACTTAAAAAGCTAACGTACAAATACACATATATAA [XGTACX_site1851],9.66
19,CTAAAATACAGACACACACACACATATATATATATA [CACACA_site4150],11
20,TTTCTAATTATTTCCCTTCAAATATATTAATATCGT [CACACA_negctrl_site429],9.55
21,TAAAGTATTACAACCACACACACACCCATATATTAT [CACACA_site4159],11.1
22,AATAAAAAAAAATGCACACATATATATATATATATA [CACACA_site2421],9.71
23,CACCCATACAGACATACACACACATATATATTAATA [CACACA_site8077],10.2

row,Sequence,gcPBM binding intensity (ln)
1,TTGTTTCTTTTTTTTTGTACATATATATTGTATATT [XGTACX_site7602],9.89
2,AAACTTGTAAGAAACACACACACACCCATATATATA [CACACA_site797],10.5
3,AAAAAATTTATAAAAGCACACAAAATAAAAAAAAAT [CACACA_site8420],9.78
4,AAAAAAAAAAAAAACACACACACACCCATACCCATA [CACACA_site5577],10.5
5,AAAAAAGGAAAAGATACACACCGTAAATTAAAATTT [CACACA_site5908],10.2
6,AAAACAAATTAAAATCGTACAATTATAATGTTAATG [XGTACX_site180],9.7
7,TGGTATATACGACACACACACATATGTATAAATATA [CACACA_site6561],10.9
8,AAAAATAATGCACATATATATAATATGTATATGTAT [CACACA_negctrl_site443],9.75
9,AATAAATAAAAATGCACACAGTTAACATGTTGAATT [CACACA_site4795],10.2
10,ATATATCTATATAGAAATGTATATATATATATGTGT [TGCATGCA_negctrl_site349],9.77
11,AAAAATATAAACTGCACACACACAAAAAAAGAAAAA [CACACA_site648],10.8
12,TACCAAAAGAAACACACACACAAAATATATAAATAT [CACACA_site1869],10.6
13,AACATATTAATGTACACACACCCACGCACAAACAAA [CACACA_site7320],10.4
14,ATCATAAATATAGCAACACACGGATTACATAAAATA [CACACA_site2796],9.85
15,CACAAAAATAAACACACACACATATATATTTATTAT [CACACA_site5923],11.1
16,AAATAAATTAAAATAAATTAAATTAAATTAGCATTA [GTGCAC_negctrl_site531],9.52
17,AAAAAAAAAAAATACACACAAACACAAATTAAATAA [CACACA_site3809],10.3
18,GGAAGGATATAACATACACACACACCCATATATATA [CACACA_site9376],10.3
19,CACAGACACGGACACACACACATATATATATATATA [CACACA_site5248],10.4
20,TATATATATATAGACACACACACACCCATATATATA [CACACA_site4117],10.9
21,ATTTATATGTGGAGCAGTACGCACTCTCACAATTAA [XGTACX_site7252],9.44
22,TATATACTCAAACACACACACACATACACAGACATA [CACACA_site5025],10.7
23,AACACGCGCAGACACACACACACACGCACATATATA [CACACA_site7104],10.9

row,Sequence,gcPBM binding intensity (ln)
1,ATGCATAAAAGAAATACACACATAAATATATAAATA [CACACA_site2163],9.99
2,TTTTACATATATATATGTACGAAAATGAAAAGGTCA [XGTACX_site5576],9.59
3,ATTTTTTTTATTTTTTCAATATATATATATATATAT [CACACA_negctrl_site1444],9.74
4,AATATTGTATATAATAAACACACAATATTAAAAATA [CACACA_site8262],10.1
5,TTTTTTTTTTATGGTACACACACGCGTATGGTTGCA [CACACA_site1876],10
6,AAAAAATACAAACACACACACACACCCATATATATA [CACACA_site3560],11
7,TCAAAGCACAGATACACACACATATATATATATATA [CACACA_site287],10.1
8,AAATTCCACGAACACACACACATATAAATAAATAAA [CACACA_site6697],10.6
9,AAAAAAAACGGACACACACACATACAAAATATATAT [CACACA_site4910],10.8
10,ACATATACAAGACACACACACAACGTTTTAATAAAT [CACACA_site7017],11.2
11,AGTATACACGAACACACACACACATATATAAATATA [CACACA_site6913],10.7
12,AAAGTAAAAGAAAGCACACACACATGTATATATGTA [CACACA_site3857],10.2
13,TACGTAGCCACACTAACACACACAAATATGCACAAT [CACACA_site8942],10.9
14,TGTACAAATATGTACACACACACATATATATATATA [CACACA_site584],10.3
15,TTTATTAATAGACACACACACACACGCAAAATAAAA [CACACA_site6255],11.2
16,ATTAAATAAAAAAACACACACATATATACCTATATA [CACACA_site5837],11
17,CATTATTTATTTTAATGTACTTATTTTTAAATTGGT [XGTACX_site8038],9.54
18,TATATATATAGACACACACACATATAAATAAATAAA [CACACA_site444],10.4
19,ATGATTATACAAAATATACACACGTGGACACAAATA [CACACA_site8304],10.3
20,CACACGCACGGACACACACACAAAAAAAAAAAGAAA [CACACA_site6378],10.3
21,AAAAAAAACAGACACACACACATACAAAATATATAT [CACACA_site1449],10.7
22,AGCACATTATTCAAAAGTACAAATAGGTATTGTATA [XGTACX_site6107],9.59
23,TATAGAAGCGTTCACACACACACATACATACCCATA [CACACA_site4915],11.1

row,Sequence,gcPBM binding intensity (ln)
1,GAATATTAAACAAACACACACACATATATTTATATA [CACACA_site7563],11.1
2,TAAATAAATACATACACACACATACAGATATATATA [CACACA_site5690],10.5
3,GTATAATTGGAAATTACACACCTTAGAATGTAACAT [CACACA_site4059],9.68
4,AAGAAAATAAAAAATAAGCATAATATGATATGATAT [TGCATGCA_negctrl_site196],10.1
5,ATATTTTTTTCATAGACACACACAATATATCTGTTT [CACACA_site8993],10.1
6,TATATATATATATACACACACACACCCATATATATA [CACACA_site2538],10.4
7,GGCATACACGGACACACACACACACCGACATATATA [CACACA_site4493],11.5
8,ATAAACAATTAACAAACATGCAAATTTTAAATGTGT [TGCATGCA_site919],9.68
9,TTTATTTATTAAGAATGTACATGTATTTGTTAAATA [XGTACX_site4465],9.4
10,TATAGAAGCATTCACACACACACATACATACACATA [CACACA_site1466],10.6
11,TCTTAATTTGTTATATGTACATAATATAATTGTATA [XGTACX_site5184],9.55
12,ATACATATATATATATGTACACACATTAATAAAAAA [XGTACX_site6874],9.89
13,TGTTGCAAAACAAAAAAAAAAAAAAAAAATAATAAT [CACACA_negctrl_site1642],9.52
14,TGCATATGCATTATTTGTACATATGTAGATAATTAT [XGTACX_site6930],9.63
15,AATATAAATAAAAACACACACACACCGATATATATA [CACACA_site5283],10.8
16,CATATACAGAAACACACACACACATAAATAAATATA [CACACA_site1343],11
17,CAAAAGAAGGTAAACACACACACACGCATACAAAAA [CACACA_site7724],10.4
18,TATATATTAAAAATAGTGCAAAATAATATATATATA [GTGCAC_site9716],9.82
19,TTTAAATAAAAATGGAGTACTCTAAAAAAAAAAAAA [XGTACX_site1233],9.37
20,CATATATGTGATAACACGCACACAAATGTATAGAAT [CACACA_site2594],10.4
21,TATACATAGATATATACACACATATATTTATATACA [CACACA_site6328],9.92
